USP10 block = human USP10 deubiquitinase inhibition. Q14694. purified USP10, Ub-rhodamine fluorescence, 60 min. inhibition, % at 20 µM. hit rate 1.1% among 47,000
Target sequence (Q14694 whole entry, looked up): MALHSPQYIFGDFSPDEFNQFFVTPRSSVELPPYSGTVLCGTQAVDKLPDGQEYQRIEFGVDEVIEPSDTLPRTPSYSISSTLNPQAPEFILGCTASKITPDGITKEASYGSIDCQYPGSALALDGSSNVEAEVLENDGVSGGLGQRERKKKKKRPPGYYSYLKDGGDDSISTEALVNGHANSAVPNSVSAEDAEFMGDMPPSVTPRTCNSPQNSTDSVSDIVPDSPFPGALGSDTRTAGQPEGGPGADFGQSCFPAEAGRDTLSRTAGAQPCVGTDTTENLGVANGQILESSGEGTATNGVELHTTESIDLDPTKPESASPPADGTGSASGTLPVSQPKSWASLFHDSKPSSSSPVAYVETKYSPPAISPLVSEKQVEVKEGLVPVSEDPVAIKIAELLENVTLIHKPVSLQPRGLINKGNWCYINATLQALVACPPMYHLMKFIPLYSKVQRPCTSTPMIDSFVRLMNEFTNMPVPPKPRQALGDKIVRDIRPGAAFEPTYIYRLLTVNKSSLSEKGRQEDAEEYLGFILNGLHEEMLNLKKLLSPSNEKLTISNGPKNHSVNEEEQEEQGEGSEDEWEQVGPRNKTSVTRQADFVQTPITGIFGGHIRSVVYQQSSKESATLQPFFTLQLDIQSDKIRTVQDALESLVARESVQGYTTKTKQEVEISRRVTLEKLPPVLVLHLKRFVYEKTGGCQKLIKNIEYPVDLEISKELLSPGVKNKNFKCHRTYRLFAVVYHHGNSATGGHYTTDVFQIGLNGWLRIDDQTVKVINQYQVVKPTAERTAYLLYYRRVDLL
USP8 inh = blocks human USP8 ubiquitin-rhodamine cleavage | P40818 | purified USP8, Ub-rhodamine cleavage fluorescence, 30 min | inhibition, % at 20 µM | hit rate 4.2% among 47,000 | AID 1645853
USP7 block = human USP7 deubiquitinase inhibition; Q93009; purified USP7, Ub-rhodamine cleavage fluorescence; inhibition, % at 20 µM; hit rate 0.3% among 47,000; AID 1645854
UCHL1 inh = human UCHL1 deubiquitinase inhibition; P09936; purified UCHL1, Ub-rhodamine cleavage fluorescence; inhibition, % at 20 µM; hit rate 0.2% among 47,000; AID 1645859
An asterisk follows results filed as active. In the library only some 4.6% were active in any assay of this set; here they are far more common. Cut-off read from the data, not from the text of the source: active = inhibition above about 30%; inactive = the rest.

SMILES | USP10 block | USP8 inh | USP7 block | UCHL1 inh
CCn1cnc2cc(NCc3cccc(OC)c3O)ccc21 | -0.1 | 40.1* | -0.7 | -1.1
COc1cc(NC(=O)c2ccc(Cl)cc2)c(OC)cc1NC(=O)CN1CCOCC1 | -2.3 | -18.8 | -9.9 | -2.7
COc1ccc(CCNC(=O)c2c(N)n(-c3cccc(Cl)c3)c3nc4ccccc4nc23)cc1 | 3.6 | 61.5* | -6.4 | 6.8
Cc1ccc(Cn2nnc3c(=O)[nH]c(C4CCN(S(=O)(=O)c5ccc(S(=O)(=O)NC6CCCC6)cc5)CC4)nc32)cc1 | 33.7* | -227.9 | 10.0 | 4.7
Cc1cc([N+](=O)[O-])nn1CCCC(=O)Nc1ccc2c(c1)OCO2 | 6.9 | 44.8* | 2.2 | 7.0
Cc1ccc(CNC(=O)Cn2c(=O)cc(-c3nc(C)no3)c3ccccc32)cc1 | 3.9 | 6.3 | 2.3 | 0.8
COc1ccc(-c2cc3nc([C@H](C)NC(=O)Cc4cc(F)ccc4F)nn3cn2)cc1 | 37.1* | 13.9 | 46.2* | 21.7
Fc1ccc(N/C=C/c2ncc(C(F)(F)F)cc2Cl)cc1 | -10.6 | 71.8* | -1.9 | -4.4
COc1ccccc1CNC(=O)CCn1c(=O)c2ccccc2n(Cc2ccccc2C#N)c1=O | 3.8 | 1.7 | 4.9 | 0.5
Cc1ccc(-c2n[nH]c3c2C(c2ccccc2F)N(c2ccccc2)C3=O)cc1 (configuration not stated) | 26.5 | 70.7* | 11.7 | -0.8
Cc1ccc(S(=O)(=O)N2CCN(S(=O)(=O)N3CCCCCC3)CC2)cc1 | 17.9 | 31.0* | 5.8 | 2.1
O=C1CC(C(=O)Nc2ccc3c(c2)OCO3)n2ncc(-c3ccccc3)c2N1 (configuration not stated) | 2.5 | 38.2* | 7.3 | -2.7
O=C(NCc1cccs1)c1cn(Cc2ccccc2)nc1-c1cccnc1 | 2.4 | -4.1 | -6.3 | -4.1
CCc1nc(-c2cccc(NC(=O)C3CC(=O)N(c4ccc(C)c(C)c4)C3)c2)no1 (configuration not stated) | 19.2 | 39.4* | 9.3 | 3.8
Cc1ccc(NC(=O)CSc2ccccc2C(=O)Nc2ccc3c(c2)NC(=O)C(C)O3)cc1 (configuration not stated) | -8.3 | 37.4* | -1.1 | -1.7
O=C(Cn1c(=O)n(CC(=O)NC2CCCC2)c(=O)c2ccccc21)Nc1cc(Cl)ccc1Cl | 19.2 | 31.6* | 8.5 | 3.7
COc1ccc(NC(=O)CCN2C(=O)[C@@H]3Cc4ccccc4CN3C2=O)cc1 | 1.3 | -21.5 | -4.4 | -4.1
OC(c1ccccn1)c1c[nH]c2ccccc12 (configuration not stated) | -1.8 | -0.2 | -7.3 | -2.7
Cc1ccccc1CC(=O)N1CCN(C(=O)c2cc(-c3ccncc3)n[nH]2)CC1 | 2.4 | 0.6 | -3.1 | -3.5
COC(=O)c1cccc2nc3c(C(C)O)cccc3nc12 (configuration not stated) | -5.4 | -19.5 | -0.8 | -5.1
CCc1ccccc1NC(=O)C(C)c1c(C)n[nH]c1C (configuration not stated) | -0.9 | 18.4 | 5.3 | 1.9
O=C(NCCc1ccc(Cl)cc1)c1cccc(-n2cnc3cccnc32)c1 | -13.9 | -7.0 | -9.3 | -5.2
O=C(c1cccnc1)N1CCC2(CC(=O)N(c3ccc(F)cc3)C2)C1 (configuration not stated) | 4.1 | -57.1 | 2.5 | -3.2
CCOc1ccccc1C(=O)N1CCc2[nH]cnc2C12CCCCC2 | -8.4 | 6.9 | 1.3 | 0.6
O=C(NCCc1ccccc1)c1cn2cc(Cl)ccc2n1 | 1.4 | -0.1 | 0.1 | -2.1
SMILES | USP10 block | USP8 inh | USP7 block | UCHL1 inh
CCOc1ccc(C(=O)N2CCC(Nc3cccnc3)C2)cc1 (configuration not stated) | -6.7 | 49.0* | -15.0 | -7.0
CC(C)OC(=O)c1cc2c(ccn2C)n1Cc1ccc2ccccc2n1 | -9.1 | 56.0* | -9.1 | -13.3
Cc1nnc(NC(=O)C(=O)c2cc(C)n(-c3ccc(Cl)cc3)c2C)s1 | 1.9 | 41.0* | 5.6 | 4.7
Cc1ccc(N2CCC(NC(=O)NCc3ccccc3)C2=O)cc1C (configuration not stated) | 10.4 | 20.1 | 8.3 | 2.8
CC1(C)CCCC2=C1CC(C)(C)C(N(C(=O)/C=C/C(=O)O)c1ccccc1)C2 (configuration not stated) | 34.2* | 59.2* | 1.4 | 0.5
O=C(Nc1ccc2c(c1)OCCO2)c1cnc(N2CCOCC2)nc1 | 1.3 | -3.9 | -5.9 | 1.0
Cc1cccc(C(=O)N2CCc3cc(-c4nc(NC(=O)C5(c6ccc(Cl)cc6)CCC5)sc4C)ccc32)c1 | 21.1 | 33.5* | 15.4 | -1.2
COc1ccc(CCNC(=O)CCCCn2c(=O)c3ccccc3n(Cc3cccc(Cl)c3)c2=O)cc1OC | 1.3 | 2.5 | 6.5 | 5.2
O=C1C(O)=C(c2ccc(O)cc2)C(=O)C(O)=C1c1ccccc1 | 8.0 | 1.1 | -65.7 | -0.1
COc1cccc(N2Cc3ccccc3OCC2=O)c1 | 3.2 | 6.5 | -20.7 | 4.0
